PubChem BioAssay (EPA / NIEHS)
“And” between values parts separate entries of the source, which are not always exact repeats. Equal entries are not always repeated. A structure can be active in one record and inactive in another. The source made the active and inactive calls. The calls were made as follows: active = hit-call score of the fitted dose curve at least 0.9, where 1 is the maximum; inactive = score below 0.9.

Columns and labels:
[1] = read-out: Epidermal growth factor receptor (EGFR), EGFR (gene 1956); assay: BSK_BE3C_EGFR: BioMAP Diversity Plus: BE3C Assay for Epidermal growth factor receptor (EGFR) Biomarker Activity (AID 2284281); details: primary human bronchial epithelial cells
How it was run: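 Measured 24 h after dosing in primary human bronchial epithelial cultures, EGFR was read by ELISA; gain of signal over DMSO control defined activity.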

[2] = read-out: KRT18 (gene 3875); assay: BSK_BE3C_Keratin818: BioMAP Diversity Plus: BE3C Assay for Keratin 818 Biomarker Activity (AID 2284282); details: primary human bronchial epithelial cells
How it was run: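 In this multiplexed primary-cell system, bronchial epithelial cells were dosed and harvested at 24 h. Keratin 8/18 was determined by ELISA and analysed for increases over DMSO controls.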

[3] = read-out: Matrix Metallopeptidase 9 (MMP9), MMP9 (gene 4318); assay: BSK_BE3C_MMP9: BioMAP Diversity Plus: BE3C Assay for Matrix Metallopeptidase 9 (MMP9) Biomarker Activity (AID 2284283); details: primary human bronchial epithelial cells
How it was run: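 Human primary bronchial epithelial cells exposed 24 h to compound. MMP9 quantified by ELISA. SRB total-protein staining of parallel cultures assesses cytotoxicity. Positive-direction fit relative to DMSO.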

[4] = read-out: Plasminogen activator inhibitor-1 (PAI1), SERPINE1 (gene 5054); assay: BSK_CASM3C_PAI1: BioMAP Diversity Plus: CASM3C Assay for Plasminogen activator inhibitor-1 (PAI1) Biomarker Activity (AID 2284284); details: primary human coronary artery smooth muscle cells;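 also: PAI-1 protein level measured by ELISA 24 h after dosing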
[5] = read-out: Monocyte Chemoattractant Protein-1 (MCP1), CCL2 (gene 6347); assay: BSK_hDFCGF_MCP1: BioMAP Diversity Plus: hDFCGF Assay for Monocyte Chemoattractant Protein-1 (MCP1) Biomarker Activity (AID 2284285); details: primary human foreskin fibroblasts
How it was run: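 MCP-1 ELISA readout was taken 24 hours after dosing primary human dermal fibroblasts in the hDFCGF system, with DMSO as baseline. Parallel sulforhodamine B staining of total protein tracked overt cytotoxicity.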

[6] = read-out: Vascular cell adhesion molecule 1 (VCAM1), VCAM1 (gene 7412); assay: BSK_IMphg_VCAM1: BioMAP Diversity Plus: IMphg Assay for Vascular cell adhesion molecule 1 (VCAM1) Biomarker Activity (AID 2284286); details: primary human endothelial cells with macrophages
How it was run: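 ELISA read-out of VCAM-1 on venular endothelial cell/macrophage co-cultures at 24 h post-treatment, with DMSO as baseline and positive-direction fitting. Parallel sulforhodamine B total-protein staining (560 nm) served as the overt cytotoxicity measure.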

[7] = read-out: Intercellular Adhesion Molecule 1 (ICAM1), ICAM1 (gene 3383); assay: BSK_hDFCGF_ICAM1: BioMAP Diversity Plus: hDFCGF Assay for Intercellular Adhesion Molecule 1 (ICAM1) Biomarker Activity (AID 2284287); details: primary human foreskin fibroblasts
How it was run: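 ICAM-1 ELISA readout 24 h after dosing, DMSO as baseline, in human dermal foreskin fibroblast cultures. Cytotoxicity checked in parallel wells by SRB staining (0.1% SRB, 10% TCA fixation, 560 nm).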

[8] = read-out: CD40, CD40 (gene 958); assay: BSK_IMphg_CD40: BioMAP Diversity Plus: IMphg Assay for CD40 Biomarker Activity (AID 2284288); details: primary human endothelial cells with macrophages
How it was run: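 ELISA read-out of cell-surface CD40 at 24 h in human venular endothelial cell/macrophage co-cultures. Activity fitted in the positive direction against DMSO; parallel SRB staining (560 nm) gauges overt cytotoxicity.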

[9] = read-out: TIMP metallopeptidase inhibitor 2 (TIMP2), TIMP2 (gene 7077); assay: BSK_hDFCGF_TIMP2: BioMAP Diversity Plus: hDFCGF Assay for TIMP metallopeptidase inhibitor 2 (TIMP2) Biomarker Activity (AID 2284289); details: primary human foreskin fibroblasts
How it was run: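 Primary human foreskin fibroblasts in the hDFCGF system, dosed for 24 h; TIMP-2 level measured by ELISA, fitted in the positive direction against DMSO; cytotoxicity checked in parallel by sulforhodamine B total protein staining.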

[10] = read-out: Interleukin-1 alpha (IL1a), IL1A (gene 3552); assay: BSK_IMphg_IL1a: BioMAP Diversity Plus: IMphg Assay for Interleukin-1 alpha (IL1a) Biomarker Activity (AID 2284290); details: primary human endothelial cells with macrophages
How it was run: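 IL-1α is quantified by ELISA at 24 h in the endothelial/macrophage IMphg co-culture, with gain of signal fitted relative to DMSO. Parallel SRB total-protein staining flags overt toxicity.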

[11] = BSK_IMphg_SRB: Viability Assessment in the BioMAP Diversity Plus: IMphg Assay (AID 2284292); details: primary human endothelial cells with macrophages;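 also: measured one day after compound addition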
How it was run: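 SRB viability endpoint: cultures of human endothelial cells plus macrophages fixed with 10% TCA, stained with 0.1% SRB, read at 560 nm 24 h post-dosing. Only gain-of-signal fitted, relative to DMSO.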

[12] = read-out: Macrophage colony-stimulating factor (MCSF), CSF1 (gene 1435); assay: BSK_IMphg_MCSF: BioMAP Diversity Plus: IMphg Assay for Macrophage colony-stimulating factor (MCSF) Biomarker Activity (AID 2284293); details: primary human endothelial cells with macrophages
How it was run: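 M-CSF was measured by ELISA in human venular endothelial cell/macrophage co-cultures dosed for 24 hours. Sulforhodamine B staining of parallel cultures assessed cytotoxicity; data fitted against DMSO baseline.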

[13] = read-out: Interleukin-10 (IL10), IL10 (gene 3586); assay: BSK_IMphg_IL10: BioMAP Diversity Plus: IMphg Assay for Interleukin-10 (IL10) Biomarker Activity (AID 2284294); details: primary human endothelial cells with macrophages
How it was run: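 IL-10 read by ELISA after 24 h chemical exposure of primary human venular endothelial cell/macrophage cocultures, with DMSO as baseline. Parallel SRB staining (560 nm) gauged overt cytotoxicity.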

[14] = BSK_IMphg_SRB.Mphg: Macrophage Viability Assessment in the BioMAP Diversity Plus: IMphg Assay (AID 2284295); details: primary human endothelial cells with macrophages
How it was run: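 Cytotoxicity read-out: parallel cultures fixed with 10% TCA, stained with 0.1% sulforhodamine B, read at 560 nm. System combines venular endothelium and macrophages; sampled 24 h post-dosing, fitted positively relative to DMSO control.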

[15] = read-out: Thrombomodulin, THBD (gene 7056); assay: BSK_LPS_Thrombomodulin: BioMAP Diversity Plus: LPS Assay for Thrombomodulin Biomarker Activity (AID 2284296); details: primary human HUVEC with PBMC
How it was run: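 Thrombomodulin on the surface of LPS-activated endothelial/PBMC co-cultures was quantified by ELISA at 24 hours post-dosing, with DMSO as baseline. Parallel SRB total-protein staining flagged overt cytotoxicity.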

[16] = read-out: E-selectin (Homo sapiens) (UniProt P16581); assay: BSK_IMphg_ESelectin: BioMAP Diversity Plus: IMphg Assay for Eselectin Biomarker Activity (AID 2284291); details: primary human endothelial cells with macrophages
How it was run: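 Analysed against DMSO baseline in the positive fitting direction, this endpoint is an ELISA read of E-selectin. It comes from human venular endothelial cells co-cultured with macrophages, sampled 24 h post-dose.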

Measured: AC50

Sequence of E-selectin (Homo sapiens) (P16581 whole entry, looked up): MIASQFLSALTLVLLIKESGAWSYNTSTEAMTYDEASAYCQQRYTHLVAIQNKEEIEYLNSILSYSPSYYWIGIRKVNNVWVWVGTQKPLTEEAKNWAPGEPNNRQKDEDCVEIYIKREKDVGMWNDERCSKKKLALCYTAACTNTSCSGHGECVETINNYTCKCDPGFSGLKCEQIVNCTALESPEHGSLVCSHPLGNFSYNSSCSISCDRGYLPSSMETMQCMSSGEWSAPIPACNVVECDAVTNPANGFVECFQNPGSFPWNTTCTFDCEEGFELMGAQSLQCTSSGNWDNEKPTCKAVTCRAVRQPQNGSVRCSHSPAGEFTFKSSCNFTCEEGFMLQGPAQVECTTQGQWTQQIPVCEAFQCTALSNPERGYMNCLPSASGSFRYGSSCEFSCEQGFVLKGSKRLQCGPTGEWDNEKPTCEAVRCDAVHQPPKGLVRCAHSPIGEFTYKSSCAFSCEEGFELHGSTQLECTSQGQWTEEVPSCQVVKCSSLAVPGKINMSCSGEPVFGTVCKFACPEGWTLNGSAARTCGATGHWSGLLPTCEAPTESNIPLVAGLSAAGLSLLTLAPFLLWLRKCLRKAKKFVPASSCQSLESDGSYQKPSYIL

O=C(O)C(F)(F)C(F)(F)C(F)(F)F
active: [8] 319 nM
inactive: [1] | [2] | [3] | [4] | [5] | [6] | [7] | [8] | [9] | [10] | [11] | [12] | [13] | [14] | [15]

CCCCC(CC)COP(=O)(O)OCC(CC)CCCC (configuration not stated)
inactive: [2] | [3] | [4] | [7] | [9] | [15]
active: [1] 26.3 µM and 20 µM | [3] 29.6 µM | [5] 32.2 µM

O=C(O)C(F)(F)C(F)(F)C(F)(F)C(F)(F)C(F)(F)C(F)(F)C(F)(F)C(F)(F)Cl
active: [1] 13.6 µM and 11.5 µM | [2] 48.7 µM and 56 µM | [3] 42.9 µM and 40.4 µM | [5] 44.4 µM and 47 µM | [6] 48.5 µM and 45.7 µM | [7] 14.1 µM and 8.21 µM | [8] 44.5 µM and 46.5 µM | [9] 6.54 µM | [11] 56.6 µM and 47.9 µM | [13] 45.8 µM and 45.3 µM | [15] 30 µM and 27.2 µM
inactive: [4] | [9] | [10] | [12]

FC(F)(F)C(F)(F)C(F)(F)C(F)(F)CCI
not listed: [14]
inactive: all other assays above

O=S(=O)(O)C(F)(F)C(F)(F)C(F)(F)C(F)(F)C(F)(F)C(F)(F)C(F)(F)F
active: [13] 13.3 µM
inactive: [1] | [2] | [3] | [4] | [5] | [6] | [7] | [8] | [9] | [10] | [16] | [11] | [12] | [13] | [15]

O=C(O)C(F)(F)C(F)(F)C(F)F
not listed: [14]
inactive: all other assays above

O=C(O)C(F)(F)C(F)(F)C(F)(F)C(F)(F)C(F)(F)C(F)(F)C(F)(F)C(F)(F)C(F)(F)C(F)F
active: [1] 7.89 µM | [2] 19.6 µM and 10.5 µM | [3] 14.2 µM and 10.6 µM | [5] 23.4 µM and 42 µM | [6] 52.7 µM | [7] 14.5 µM | [11] 55.7 µM and 50.4 µM | [13] 47.3 µM and 45 µM | [15] 55 µM and 12.4 µM
inactive: [1] | [4] | [6] | [7] | [8] | [9] | [10] | [12]

FC(F)(Br)C(F)(F)C(F)(F)C(F)(F)C(F)(F)C(F)(F)Br
inactive: all assays above

Cc1ccc(S(=O)(=O)OCC(F)(F)C(F)(F)C(F)(F)C(F)(F)C(F)(F)C(F)F)cc1
active: [5] 6.75 µM and 3.49 µM
not listed: [14]
inactive: all other assays above

OCC(F)(F)C(F)(F)C(F)(F)C(F)(F)C(F)(F)C(F)F
inactive: [1] | [2] | [3] | [4] | [5] | [6] | [7] | [8] | [9] | [10] | [11] | [12] | [13] | [15]
active: [8] 1790 nM | [10] 23.4 µM

COC(=O)CCC(F)(F)C(F)(F)C(F)(F)C(F)(F)F
inactive: [1] | [2] | [3] | [4] | [5] | [6] | [7] | [8] | [9] | [10] | [16] | [11] | [12] | [13] | [15]
active: [13] 7.74 µM

O=C(O)C(F)(F)C(F)(F)C(F)(F)C(F)(F)C(F)(F)C(F)(F)C(F)(F)C(F)(F)C(F)(F)C(F)(F)C(F)(F)C(F)(F)C(F)(F)F
inactive: [1] | [2] | [3] | [4] | [5] | [6] | [7] | [8] | [9] | [10] | [11] | [12] | [13] | [14] | [15]
active: [3] 0.675 µM
